From the supplement of paper PMC5407854, “Inhibitor of ppGalNAc-T3-mediated O-glycosylation blocks cancer cell invasiveness and lowers FGF23 levels” (eLife, 2017)
Whole data set: some 1,700 compounds, median “T3 sensor activation Q score (MG/GFP ratio z-score vs DMSO controls)” near 0.25, cut for the highest 2% near 1.9. The full list was thinned out, with the highest values kept by preference.

System: ppGalNAc-T3 sensor
Test: T3 sensor activation Q score (MG/GFP ratio z-score vs DMSO controls) (SD units); higher = more sensor activation (inhibition of ppGalNAc-T3 glycosylation)
Conditions: HEK293 sensor cells; 10 µM; 6 h
Experimental: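 Cells were treated with compound at 10 uM for 6 h, then MG/GFP ratio was read by flow cytometry (10,000 cells per well, duplicate wells). Q = (R - R_neg)/SD_neg relative to DMSO vehicle controls; the signal rises when the glycosyltransferase is inhibited.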

| SMILES | T3 sensor activation Q score |
| --- | --- |
| Cc1cc(C)n2c(C)nnc2c1 | 1.85 |
| Oc1ccccc1Nc1ccccn1 | 1.75 |
| CCOC(=O)Nc1csnn1 | -0.7 |
| CN(CCC#N)c1ccc(/C=C(\C#N)c2cccc(C(F)(F)F)c2)cc1 | -0.05 |
| Cc1ccc(NC(=O)Nc2cccnc2)cc1NC(=O)Nc1cccnc1 | 0.95 |
| O=S1(=O)CSCS(=O)(=O)C1 | -0.85 |
| O=C(O)C1OCC2(CO1)COC(C(=O)O)OC2 (configuration not stated) | 0.6 |
| COc1cc(NC(C)=O)c2ncccc2c1NC(C)=O | 1.2 |
| CC1(c2ccccc2)O[C@@H]2C[C@H]3[C@@H]4CCC5=CC(=O)C=C[C@]5(C)[C@@]4(F)[C@@H](O)C[C@]3(C)[C@]2(C(=O)CO)O1 (some centres not stated) | 3.35 |
| C/C(=N\NC(=S)N1CC2CCC(CC2)C1)c1cnccn1 | -1.2 |
| NCCN1CCNCC1 | 1.85 |
| NC(=O)c1cc(C(N)=O)nc(Cl)n1 | -0.8 |
| CC(C)CCCCCCCCCCCCC(=O)NCC(=O)NC1C(C)OC(Nc2ncnc3nc[nH]c23)C(O)C1O (configuration not stated) | -1.5 |
| CC(C)(C)n1nc(C2CC2)cc1NC(=O)Nc1ccccc1 | 0.25 |
| c1ccc2c(c1)[nH]c1c3ccccc3sc21 | -0.95 |
| CCCCOc1ccc(N=Nc2ccc(N)nc2N)cn1 | 1.7 |
| Cc1ccc(CC#N)c(-c2c(CC#N)ccc(C)c2C)c1C | -0.85 |
| CCOC(=O)/C=C/c1ccc(C(=O)OCC)[nH]1 | -1.5 |
| CCCc1nc2c([nH]1)c(=O)n(C)c(=O)n2C | -0.95 |
| O=C1c2ccccc2NC(c2cc(Cl)cc(Cl)c2O)N1CCc1ccccn1 (configuration not stated) | 0.55 |
| O=C(Nc1cccc([N+](=O)[O-])c1)c1cccc(C(=O)Nc2cccc([N+](=O)[O-])c2)c1 | -0.25 |
| CCOC(=O)c1nn(C)c2[nH]c(=O)n(C)c(=O)c12 | 0.15 |
| Nc1ccc(N=Nc2ccc(O)cc2)c(N)n1 | 1.5 |
| C[C@@H]1C[C@H]2OC(=O)[C@@]3(C)CCC[C@@](C)([C@@H]23)[C@@]1(O)CCc1ccoc1 | 0.2 |
| Cn1c(=O)c2[nH]c(N3CCCCC3)nc2n(C)c1=O | 1.9 |

| SMILES | T3 sensor activation Q score |
| --- | --- |
| CCOc1ccc(NC(=O)C2CCCN(C)C2)cc1 (configuration not stated) | 0.6 |
| CCN(CC)Cc1cc2[nH]c3c4ccc(Cl)cc4ncc3c2cc1OC | 1.9 |
| Cn1c(=O)c2c(nc(N3CCCCC3)n2C)n(C)c1=O | -0.65 |
| COC(=O)CC1(C(=O)OC)Nc2cc(Cl)c(Cl)cc2S(=O)(=O)N1O (configuration not stated) | 0.7 |
| CC(=O)Nc1ccc2cc3ccc(NC(C)=O)cc3nc2c1 | 0.2 |
| COc1ccc(Br)c2c1C(=O)CC2 | -1.4 |
| O=C(/C=C/c1ccccc1)CC(c1ccccc1)N1CCOCC1 (configuration not stated) | 0.15 |
| OCc1nc2nc(Cl)c(Cl)nc2[nH]1 | -1.15 |
| CCOC(=O)/C(C#N)=C1\SS/C(=C(/C#N)C(=O)OCC)S1 | 0.55 |
| CC1CC(C)(C)NC2(CCCC2)N1 (configuration not stated) | -0.6 |
| c1ccc2[nH]c(CCCCCc3nc4ccccc4[nH]3)nc2c1 | -0.5 |
| O=C(NN1CCCCC1)NN1CCCCC1 | 1.35 |
| Nc1ccc(C(=O)Nc2cccc(N)c2)cc1 | -1.35 |
| CCOC(=O)c1cc2c(OC)c(OC)ccc2c2[nH]cc(C#N)c(=O)c12 | 0.7 |
| O=C(c1ccc(OCCN2CCCCC2)cc1)c1c(-c2ccc(O)cc2)sc2cc(O)ccc12 | 2.7 |
| c1ccc(-c2nnc3nc(N4CCCCC4)nc(N4CCCCC4)n23)cc1 | 1.3 |
| CCOC(=O)c1c(O)cc(C)[nH]c1=O | -0.85 |
| CN(C)S(=O)(=O)c1ccccc1N=C=S | -1.15 |
| CCOC(=O)/C=C/c1nc(C(=O)OCC)c(C)c(=O)[nH]1 | 1.9 |
| OCc1ncccc1O | -0.75 |
| Clc1cc2c(nn1)Nc1ccccc1S2 | 0.2 |
| Cc1nnc2nc(N)[nH]n2c1=O | -1.2 |
| CN(C)c1ccc(N=Nc2ccccn2)cc1 | -0.95 |
| Cc1ccc(S(=O)(=O)N2CC=C(N)N2)cc1 | -0.2 |
| COC(=O)c1c[n+]([O-])ccc1OC | -0.5 |

| SMILES | T3 sensor activation Q score |
| --- | --- |
| CC(=O)CC[N+](C)(C)C | 0.75 |
| Nc1ccc(C(=O)Nc2ccc(NC(=O)c3ccco3)c(O)c2)cc1 | 1.85 |
| CCOC(=O)Nc1cc2c(c(N)n1)N=C(c1ccccc1)CN2 | 4 |
| CC(=O)CC(=O)Nc1ccc2ccccc2c1 | 1.25 |
| N#CC1C=Cc2c(ccc3ccccc23)N1C(=O)c1ccccc1 (configuration not stated) | 2.65 |
| CC(C)=CCC/C(C)=C\C(N)=O | 0.2 |
| Nc1ccc(NC(=O)c2ccc(C(=O)Nc3ccc(N)cc3)cc2)cc1 | 1.05 |
| O=c1cc(-c2ccc(Cl)cc2)[nH]c2ccccc12 | 0 |
| CCOc1ccc(NC(=S)NC(=O)c2ccco2)cc1 | -1.05 |
| COc1ccc(OC)c(NC(=O)c2cc3oc4ccccc4c3cc2O)c1 | -1.55 |
| COc1cc2ncnc(Nc3ccc(F)c(Cl)c3)c2cc1OCCCN1CCOCC1 | 1.2 |
| Cc1ccc(-n2nnnc2-c2cccnc2)cc1 | -0.15 |
| Cc1ccc2c(c1)c1ccc3c(c1n2C)C(=O)C=CC3=O | -1.5 |
| Cc1cc(C)c(C#N)c(Sc2nc(C)c([N+](=O)[O-])c(C)c2C#N)n1 | -0.15 |
| O=C(Nc1ccc(Nc2ccncc2)cc1)c1ccc(Nc2ccnc3ccc([N+](=O)[O-])cc23)cc1[N+](=O)[O-] | -1.4 |
| CC(C)(C)n1nc(C2CC2)cc1NC(=O)Nc1ccc(Cl)cc1 | 0.7 |
| C=CCOc1ccc(S(C)(=O)=O)cc1 | 1.85 |
| COC1C(=O)CCC2(CO2)C1(O)C1(C)OC1CC=C(C)C (configuration not stated) | -1.6 |
| Cc1nc2ccccc2nc1NS(=O)(=O)c1ccc(N)cc1 | -0.1 |
| O=C(CC1C=Cc2ccccc2N1C(=O)c1ccccc1)c1ccccc1 (configuration not stated) | -1.4 |
| O=C(Nc1ccc(O)c(C(=O)O)c1)Oc1ccccc1 | 0.9 |
| CC(C)c1ncc(CO)n1Cc1c(Cl)cccc1Cl | 1.85 |
| N=C(N)n1c(N)nc2ccccc2c1=O | -0.55 |
| O=C(c1ccccc1)C1C(c2ccccc2)C1[N+](=O)[O-] (configuration not stated) | 1.7 |
| CN1C(=C=Cc2cc(I)c(O)c(I)c2)C(C)(C)c2ccccc21 | 1.9 |

| SMILES | T3 sensor activation Q score |
| --- | --- |
| CCOC(=O)Cc1csc2nc(-c3ccccc3)nn12 | 0.25 |
| O=C(Nc1cccc2ccccc12)c1ccccc1 | -0.45 |
| CC(=O)NCCCOc1ccc([N+](=O)[O-])cc1Cl | -0.6 |
| CN(C)S(=O)(=O)Nc1cccc(Br)c1 | 1.8 |
| CN=C1C=C/C(=N/N=c2/ccn(O)cc2C)C=C1C | 0.15 |
| COCC(=O)OC1CCn2c1nc1c2C(=O)C(C)=C(NC(C)=O)C1=O (configuration not stated) | -0.35 |
| CCOc1ccc(/C=C2\CCc3ccccc3C2=O)cc1 | 1.85 |
| CCC(C)NC(=O)c1cccc(C)c1 (configuration not stated) | 1.35 |
| NC1=C(O)C(=O)C(c2ccccc2)O1 (configuration not stated) | 0.05 |
| CCOC(=O)Nc1c2ccccc2nc2ccccc12 | -1.8 |
| O=C(C(Cl)Cl)N1CC2CCC(CC2)C1 | 1.4 |
| OC(COc1ccc(Cl)cc1)CN1CCN(c2cccc(Cl)c2)CC1 (configuration not stated) | -0.65 |
| CC(=O)NC1(C(=O)O)CCCC1 | -1.1 |
| Cc1c(-c2ccccc2)n(O)[n+]([O-])c1-c1ccccc1 | 0.7 |
| CN(C)c1ccc(/C=C2/C=C(c3ccc4c(c3)CCCC4)OC2=O)cc1 | 0.9 |
| O=C1CSC(c2cccs2)N1c1nncs1 (configuration not stated) | 0.05 |
| CC1=CC2C(C(O)CC3(C)C2CC(C)C32OCOC23COCO3)C2(C)CC(=CO)C(=O)C=C12 (configuration not stated) | -3.35 |
| O=c1[nH]c(SCc2ccccc2[N+](=O)[O-])nc2nc[nH]c12 | 0.3 |
| O=C(O)c1cccc2c1C(=O)c1cccc3snc-2c13 | -0.15 |
| COc1cc2c(c(OC)c1O)C(=O)CO2 | 1.55 |
| Cc1ccn(C)c(=N)c1 | 2 |
| N#CC1=CC2CN(Cc3ccccc3)C1C1C(=O)N(c3ccccc3)C(=O)C21 (configuration not stated) | 0.45 |
| Cc1cccc(C)c1NC(=O)Nc1ccc(S(N)(=O)=O)cc1 | 1.6 |
| O=C(C(=O)c1cccnc1)c1cccnc1 | 1.75 |
| NC(N)=Nc1ccc(N=C(N)N)cc1 | 0.3 |

| SMILES | T3 sensor activation Q score |
| --- | --- |
| c1ccc(-c2nc[nH]c2-c2ccccc2)cc1 | 0.1 |
| O=c1[nH]cnc2c1ncn2Cc1ccc([N+](=O)[O-])cc1 | 0.15 |
| CCOC(=O)c1nnsc1-c1ccc(-c2snnc2C(=O)OCC)cc1 | 0.95 |
| Nc1cc(=O)[nH]c2ncnn12 | -0.15 |
| COC1=C[C@@H](C)[C@@H]2C[C@H]3OC(O)C[C@H]4C(C)=C(OC)C(=O)[C@H]([C@@]2(C)C1=O)[C@@]34C (some centres not stated) | 0.4 |
| N[C@H](C(=O)O)[C@H]1ON=C(Cl)[C@H]1O | -0.15 |
| O=C(O)CSc1nc2ccccc2s1 | -0.1 |
| O=C1/C(=C\c2ccc([N+](=O)[O-])cc2)CCc2ccccc21 | 0.4 |
| Cc1ccc(NC(=O)Nc2ccccc2C(N)=O)cc1 | -0.95 |
| O=[N+]([O-])c1cccc(-c2nc3ccccc3s/c2=N/O)c1 | 1.3 |
| C#CC1(O)CCC2C3CCC4=Cc5oncc5CC4(C)C3CCC21C (configuration not stated) | 0.1 |
| CN(C)CCCN1c2ccc3ccccc3c2Sc2cccc(Cl)c21 | -0.4 |
| COC(=O)CC1OCC=C2CN3CCC45C6=CC(=O)C(=O)C([N+](=O)[O-])=C6NC4C1C2CC35 (configuration not stated) | -0.2 |
| Cc1cc2nc(CS)[nH]c2cc1C | -1.1 |
| O=C(COc1cc(Cl)c(Cl)cc1Cl)Nc1ccc([N+](=O)[O-])cc1Cl | -0.3 |
| CCc1ccc(CCN2C(=O)c3ccccc3C2=O)nc1 | 0.1 |
| CC(=NO)C1CC(CC(=O)O)C1(C)C (configuration not stated) | -0.55 |
| O=C1OC(CN(Cc2ccccc2)Cc2ccccc2)CN1/N=C/c1ccc([N+](=O)[O-])o1 (configuration not stated) | -0.6 |
| Nc1nc(N)c2cc(Sc3ccc4ccccc4c3)ccc2n1 | 1.15 |
| NS(=O)(=O)c1ccc(NC(=S)NC(=O)c2ccco2)cc1 | 1 |
| c1ccc2[nH]c(-c3ccncc3)nc2c1 | 0.2 |
| COc1cc2c(Nc3ccc(Br)cc3F)ncnc2cc1OCC1CCN(C)CC1 | 2.1 |
